# From PubChem
# Compounds with a hit are over-represented: about 11% of the library has one in this group of screens.
# 3T3 cytotox: kills NIH 3T3 cells | NIH 3T3 viability, CellTiter-Glo ATP luminescence, 48-72 h | Potency, µM (highest dose often 96.7 µM), inactives show top-dose activity change, negative = cytotoxicity, actives largely listed as inhibitors | 4.3% of 94,000 active | AID 1345082; further: on the % scale 0 is the no-effect control and ±100 the full control effect; nearly all actives have a fitted effect of over 55% in size
#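 First NIH 3T3 cells are plated at 400 cells/well; next compound is pinned in; then plates incubate 48 or 72 hr at 37 °C; finally CellTiter-Glo is added and luminescence read after 10 min.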
# NPR1 antag: blocks ANP-stimulated signaling of human Npr1 receptor; HEK293 hNpr1 GloSensor cGMP, ANP-stimulated luminescence; 1.6% of 76,000 active; Potency, µM (top dose mostly 46.3 µM), for the others: at the highest dose activity change, negative = inhibition, usual class: inhibitors; AID 1347048; P16066; calls by dose curve; further: on the % scale 0 is the no-effect control and ±100 the full control effect; nearly all actives have a fitted effect of over 60% in size
#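 HEK293 cells stably expressing human Npr1 and cGMP GloSensor pGS-40F, loaded 2 h with 2% GloSensor reagent, given compound 30 min at room temperature. Luminescence read before and 20 min after 0.1 nM hNppA.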
# HEK cytotox: cytotoxic compounds in HEK 293 cells; HEK 293 viability, ATP luminescence (CellTiter-Glo), 48-72 h; Potency, µM (doses to about 115 µM), without a hit: at the top dose activity change, negative = cytotoxicity, hits mostly inhibitors; 6.6% of 94,000 active; AID 1345083; further: on the % scale 0 is the no-effect control and ±100 the full control effect; nearly all actives have a fitted effect of over 60% in size
#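 Read-out: CellTiter-Glo ATP luminescence. Cells: HEK 293, 250 cells/well. Exposure: 48 or 72 hr, 37 degree Celsius.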
# FLuc inh-1: blocks purified firefly luciferase enzyme activity; P08659; purified P. pyralis luciferase, luminescence, biochemical; Potency, µM (titrated, usually from 115 µM), actives largely listed as inhibitors; 2.5% of 76,000 active; further: on the % scale 0 is the no-effect control and ±100 the full control effect; nearly all actives have a fitted effect of over 65% in size
#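 Luminescence read by CCD imaging after purified firefly luciferase (10nM final) was added to substrate buffer holding 10uM D-luciferin and 10uM ATP, pH 7.5, pre-dosed with compound.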
# FLuc SDR no ATP: firefly luciferase binding stabilization, ATP absent. shares compounds with FLuc inh-1. Purified FLuc-C-HiBiT, Nano-Glo HiBiT luminescence, no ATP. Potency, µM (series often up to 32.7 µM), inactives show at the highest dose activation (signal gain), usual class: activators. 7.8% of 1,300 active; further: nearly all actives have a fitted effect of over 55% in size
# FLuc SDR ATP: firefly luciferase binding stabilization, ATP added. shares compounds with FLuc inh-1. purified FLuc-C-HiBiT + ATP, HiBiT complementation luminescence. Potency, µM (series often up to 32.7 µM), without a hit: at the highest dose activation (gain of signal), hits mostly activators. 8.7% of 1,300 active. AID 1963319;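 further: signal reports ligand binding via conformational change of the enzyme rather than luciferase catalysis; % of control where 0% means no effect; nearly all actives have a fitted effect of over 55% in size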
# FLuc inh-2: blocks firefly luciferase enzymatic activity. shares compounds with FLuc inh-1. purified FLuc-C-HiBiT enzyme, luciferin luminescence. Potency, µM (top dose mostly 32.7 µM), inactives show top-dose activity change, negative = inhibition, hits mostly inhibitors. 42% of 1,300 active. AID 1963320; further: on the % scale 0 is the no-effect control and ±100 the full control effect; nearly all actives have a fitted effect of over 70% in size
# * marks the source's active call; other numbers are inactive results; i = inactive; ? = inconclusive; nt = not tested or not shown; [ ] = another dose, or the depositor's remark. Unless noted, the call rests on the fitted dose curve; in most records, active means well fitted curve in the direction sought with a large enough effect; inconclusive means small, poorly fitted or top-dose-only effect, or another doubt; inactive means no such curve, though single readings can be large; an effect the other way counts as inactive or inconclusive. Potency means the concentration at half of the fitted maximal effect.
SMILES,3T3 cytotox,NPR1 antag,HEK cytotox,FLuc inh-1,FLuc SDR no ATP,FLuc SDR ATP,FLuc inh-2
COc1ccc2[nH]c3c(c2c1)CCNC31CCN(Cc2ccc(F)cc2F)CC1,?,-9%,?,i,nt,nt,nt
COc1cc(NC(=O)Nc2cccc(-c3ccc(N4CCOCC4)nn3)c2)cc(OC)c1,32µM*,?,?,0.71µM*,?,?,1.8µM*
CNC(=O)c1cc(C)nc2onc(C3CCN(C(=O)c4ccncc4)C3)c12 (centres undefined),-18%,nt,4%,nt,nt,nt,nt
Cc1ccc(C2Cn3nnc(C(=O)N4CCC(C(=O)Nc5ccccc5)CC4)c3CO2)cc1 (centres undefined),5%,-3%,12%,13µM*,13%,?,?
CCOC(=O)[C@@H]1[C@@H](OC(N)=O)C(=O)N(C(C)C)C12CCN(S(=O)(=O)c1cccs1)CC2,?,nt,i,nt,nt,nt,nt
Cc1ccc(C2Cn3nnc(C(=O)N4CCC(C(=O)NCCN5CCCC5)CC4)c3CO2)cc1 (centres undefined),i,0%,-7%,13µM*,13%,?,?
O=C(O)c1cccc(-c2noc(-c3cccc(F)c3)n2)c1,nt,nt,nt,nt,?,0.007µM*,0.007µM*
Cc1ccc(-n2ncc3c(N4CCCC(C)C4)ncnc32)cc1C (centres undefined),nt,nt,nt,nt,3.5µM*,1.2µM*,0.16µM*
Cc1cn2c(=O)cc(COC(=O)c3cccc(NC(=O)COc4ccccc4Cl)c3)nc2s1,nt,nt,nt,nt,13%,9.9µM*,7µM*
CCC1c2nccn2CCCN1C(=O)CN1CCCC1=O (centres undefined),-9%,2%,1%,i,nt,nt,nt
CCSc1ccc(C(=O)Nc2ccc(-c3nc4ccc(C)cc4s3)cc2)cc1,nt,nt,nt,nt,14%,8%,-5%
O=C(Nc1ccc(F)c(F)c1)C1CCN(C(=O)c2ncn3c2COC(c2ccccc2)C3)CC1 (centres undefined),-2%,?,-3%,1µM*,12%,0.56µM*,0.99µM*
COc1cc(OC)cc(C(=O)N2CCC(c3n[nH]c(=O)n3-c3ccccc3)CC2)c1,?,0%,-4%,i,nt,nt,nt
COc1ccc(OC)c(CN2CCC3(CC2)CC3C(=O)N(C)CCOc2ccc(C)cc2)c1 (centres undefined),i,4%,14%,i,nt,nt,nt
Cc1ccc(-c2nc3ccccc3s2)cc1NC(=O)COc1ccccc1,nt,nt,nt,nt,13%,8%,-9%
O=C1NC[C@@H](CCC(=O)N2CCCCC2)N2C[C@@H](NC(=S)Nc3ccc(Cl)cc3)C[C@@H]12,-19%,2%,-6%,i,nt,nt,nt
CCCCNC(=O)c1cccc2c1CCN2C(=O)Nc1ccccc1,-25%,?,?,3.5µM*,24%,2µM*,1.6µM*
O=C(NCc1ccc(F)cc1)Nc1cccc(-c2ccc(N3CCOCC3)nn2)c1,-24%,?,?,1.3µM*,?,?,1.8µM*
COC(=O)c1ccccc1NC(=O)CCc1c(C)nc2cc(-c3ccc(Cl)cc3)nn2c1C,nt,nt,nt,nt,9%,?,?
Cc1nn(-c2ccccc2)c(C)c1[C@@H]1C=C[C@@H](NC(=O)CC(C)(C)CC(=O)O)C1,-14%[174 µM],7%[70.6 µM],-24%[172 µM],i,nt,nt,nt
Nc1nc(N2CCC3(CC2)NC(=O)CC3C(=O)O)c2[nH]cnc2n1 (centres undefined),-3%,2%,i,i,13%,9%,4%
CC1(c2cccnc2)N(Cc2ccccc2)C(=O)OC12CCN(C(=O)Cc1ccc3c(c1)OCO3)CC2 (centres undefined),?,-1%,-19%,i,nt,nt,nt
Clc1ccccc1Cc1cn2cc(-c3ccccc3)nc2s1,nt,nt,nt,nt,?,?,0.44µM*
Cc1noc(C)c1CN1CCc2ncc(C(=O)Nc3ccccc3)n2CC1,?,-2%[70.6 µM],-23%[172 µM],i,nt,nt,nt
CN(Cc1ccccc1)C(=O)c1cccc2c1CCN2C(=O)Nc1ccccc1,?,8.9µM*,?,0.79µM*,16%,0.39µM*,0.28µM*
OC(c1nc(Nc2ccc(Oc3ccccc3)cc2)n[nH]1)C1CC1 (centres undefined),?,-22%[70.6 µM],?,14µM*,17%[49.3 µM],11%[49.3 µM],?
COc1ccccc1CN1CCNc2cnc(OCc3cccnc3)cc2C1,-15%[138 µM],-1%[70.6 µM],?,i,nt,nt,nt
